Only some compounds are listed: those with a hit (about 1.8% of all), similar ones and a draw of the others.
INS-1E GSIS act: primary screen for activators of insulin secretion dependent on glucose, INS-1E cells, GLuc reporter luminescence. activation, % at 16.6 µM. INS-1E GLuc reporter insulin secretion, 2-3 h. 0.61% of 370,000 active;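 active means lowest replicate activation of at least 40%, so every replicate reaches that level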;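 further: 0% = median of neutral control wells and 100% = median of IBMX positive control wells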
LGR2 inh: blocks bursicon-induced cAMP signaling via Drosophila LGR2; HEK293 LGR2, CRE-luciferase, bursicon-stimulated, 4 h; 0.35% of 380,000 active; inhibition, % at 9.99 µM;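 active means drop in luminescence signal, shown as inhibition above about 50% in the replicate tests, limit read from the data, passing the limit was not always enough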;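 further: agonist challenge used bursicon conditioned medium at about half maximal strength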
F508del corr: CFTR F508del correction in bronchial cells | 0.36% of 350,000 active | activity (quench increase), % at 7.58 µM | CFBE cells, YFP halide quenching; stimulated with forskolin plus potentiator P3; % fluorescence drop versus neutral controls;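 active means mean added fluorescence quench of at least 8% versus neutral control, with both replicates also reaching 8%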;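 further: cells transiently co-express mutant CFTR-F508del with the halide-sensitive YFP; corrector assay measuring rescue of mutant channel to the surface after 24 h compound exposure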
RAD52 inh: blocks human RAD52 DNA annealing | inhibition, % at 18.7 µM | 0.46% of 360,000 active | P43351 | recombinant RAD52 DNA annealing, FRET fluorescence;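 active means every replicate showing at least 50% inhibition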
RAD54 inh: blocks human RAD54 Holliday junction branch migration. Q92698. FAM/BHQ fluorescence. inhibition, % at 10.4 µM. 0.14% of 360,000 active;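 active means mean normalized replicate activity at least 40 and at least half of replicates scoring 40 or more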;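 further: 0% = median of neutral control wells and 100% = median of positive control wells; inhibitors cause a drop in the FAM fluorescence signal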
Target sequence (Q92698 whole entry, looked up): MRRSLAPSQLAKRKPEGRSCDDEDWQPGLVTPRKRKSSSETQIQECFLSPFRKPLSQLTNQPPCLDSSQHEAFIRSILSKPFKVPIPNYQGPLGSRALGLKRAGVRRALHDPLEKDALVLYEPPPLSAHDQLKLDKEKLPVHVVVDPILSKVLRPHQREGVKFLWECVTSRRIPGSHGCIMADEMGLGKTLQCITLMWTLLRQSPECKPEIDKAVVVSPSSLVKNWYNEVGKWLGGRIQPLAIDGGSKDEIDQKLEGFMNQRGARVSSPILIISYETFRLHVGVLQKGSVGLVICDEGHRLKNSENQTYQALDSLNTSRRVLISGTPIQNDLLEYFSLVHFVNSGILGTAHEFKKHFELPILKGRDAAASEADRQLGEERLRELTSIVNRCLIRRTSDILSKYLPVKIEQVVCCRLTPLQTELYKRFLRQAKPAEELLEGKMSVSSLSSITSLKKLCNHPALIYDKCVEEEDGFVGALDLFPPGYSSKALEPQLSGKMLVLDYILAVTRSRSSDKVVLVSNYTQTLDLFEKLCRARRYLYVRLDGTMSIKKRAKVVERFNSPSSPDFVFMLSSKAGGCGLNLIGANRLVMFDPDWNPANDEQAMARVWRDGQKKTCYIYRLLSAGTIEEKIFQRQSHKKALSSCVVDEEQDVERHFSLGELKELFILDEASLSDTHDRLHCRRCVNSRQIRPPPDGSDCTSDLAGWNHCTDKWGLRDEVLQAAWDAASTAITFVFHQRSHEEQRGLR
EWS-Fli block: EWS/Fli transcriptional activity inhibition; A673 NR0B1-luciferase reporter, viability-normalised; AID 651661; 0.67% of 350,000 active; inhibition, % at 12.6 µM;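 active means mean inhibition of at least 50% after viability correction, with every replicate also passing that limit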;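 further: firefly luciferase signal divided by Alamar Blue viability fluorescence both relative to DMSO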
* marks the source's active call; other numbers are inactive results; ? = inconclusive; nt = not tested or not shown.

SMILES	INS-1E GSIS act	LGR2 inh	F508del corr	RAD52 inh	RAD54 inh	EWS-Fli block
O=C(C[C@@H]1CC[C@H]2[C@@H](COC[C@H](O)CN2Cc2ccc3c(c2)OCO3)O1)Nc1ccc(-c2ccccc2)cc1	-16	16	9.6*	5	1	17
COc1ccc2c(c1OC)c(=O)n1c3ccc(OC(C)C(=O)NCCCN4CCOCC4)cc3c3ccnc2c31 (centres undefined)	nt	nt	nt	nt	73*	nt
Cn1nnnc1Sc1ncnc2scc(-c3ccc(Br)cc3)c12	22	100*	-4	-5	3	43
Cc1ccc(SCC(=O)OCC(=O)N(CCC#N)c2ccccc2)cc1C	47	21	-3	0	-3	-1
O=C(c1cccc(F)c1)N1CC[C@@H]2[C@H](CO)Nc3ccc(-c4ccccc4F)cc3[C@@H]21	-8	8	11*	-30	-4	11
COc1cccc(NC(=O)Nc2ccc3c(c2)C(=O)N(C)C[C@H](OC)[C@H](C)CN(C)[C@@H](C)CO3)c1	1	-3	2	93*	0	-3
CN=c1scc(-c2cccs2)n1/N=C/c1ccc(O)c(O)c1O	-2	-23	1	-11	nt	26
O=C(CSc1nnc(-c2ccncc2)o1)Nc1cc(F)ccc1F	13	-24	-3	-14	8	-61
COc1ccccc1N(C)S(=O)(=O)c1ccc(C(=O)Nc2nccs2)cc1	-36	7	27*	-11	3	-10
NC1=NC[C@@H](Cc2ccc(O)cc2)N1CCc1cc(C(F)(F)F)cc(C(F)(F)F)c1	5	-9	-2	14	5	3
CCOC(=O)C1=C(C)N(c2ccccc2)C(=O)/C1=C\c1cccs1	88*	-22	nt	nt	3	nt
C[C@H](CO)N1C[C@H](C)[C@H](CN(C)Cc2ccc(Cl)c(Cl)c2)Oc2ccc(NC(=O)C3CCCCC3)cc2CC1=O	-8	12	10*	-7	-1	1
Cc1c(C(=O)NC(=S)Nc2ccccc2N2CCCC2)cccc1[N+](=O)[O-]	9	-3	nt	-16	nt	77*
CC(=O)c1c(C)oc2ccc(NS(=O)(=O)c3ccc(F)cc3C)cc12	223*	-1	-3	1	-6	24
O=C(Nc1cccc(Cl)c1)Nc1cccc(C(=O)O)c1	-5	?	1	-12	1	55*
C[C@@H]1CN([C@H](C)CO)C(=O)c2cc(NC(=O)Nc3ccccc3)ccc2O[C@@H](C)CCCCO[C@@H]1CN(C)Cc1ccc2c(c1)OCO2	-31	7	3	41	-6	3
CN1CCC(N(C)S(=O)(=O)c2ccc(NC(=O)COc3cccc(Cl)c3)cc2)CC1	64*	-10	-1	-5	nt	14
COC(=O)C1=C(C)NC(C)=C([N+](=O)[O-])C1c1ccccc1C(F)(F)F (centres undefined)	0	-4	0	-5	-11	-17
O=C(Nc1ccc(S(=O)(=O)N2CCOCC2)cc1)c1cc(-c2cc(Cl)ccc2O)n[nH]1	1	?	1	-3	nt	59*
Cc1noc(C)c1NC(=O)N(C)C[C@H]1Oc2c(NC(=O)C3CCCCC3)cccc2C(=O)N([C@@H](C)CO)C[C@H]1C	-1	9	-5	1	-12	4
COC(=O)c1ccc(OC)c(OC2CCCC2)c1	47*	-16	1	-14	nt	7
O=C(NCc1ccccn1)c1ccccc1OCc1ccc(Cl)cc1Cl	49*	-6	0	0	-2	-9
CS(=O)(=O)c1ccc(S(=O)CC(=O)OCc2ccccc2)c([N+](=O)[O-])c1 (centres undefined)	81*	nt	2	-10	nt	64*
COc1ccc(NC(=O)COC(=O)CCCN2C(=O)c3ccccc3C2=O)cc1Cl	9	-5	-1	-2	-8	-8
N#Cc1ccc(Oc2ccc(-c3cnc4ccccc4n3)cc2)cc1C#N	11	-2	nt	nt	-5	nt
Cc1c(C(=O)N/N=C/c2c(O)ccc3ccccc23)nnn1-c1nonc1N	1	11	14*	-25	-7	16
COc1ccc(NC(=O)c2cc3c(Cl)nc4ccccc4c3s2)cc1OC	5	-3	2	-8	6	-14
Cc1ccc(S(=O)(=O)NC(=O)NC(C)Cc2ccccc2)cc1 (centres undefined)	16	nt	0	-12	2	1

Screening data deposited in PubChem BioAssay by Broad Institute.
